High-throughput results as filed in PubChem.
Hits are enriched below; roughly 4.1% of the tested compounds scored in any of these assays.
IDE act: IDE (human) activation, cell-based; HEK cells, FAbeta-B cleavage, fluorescence polarization; 0% vehicle, 100% cell-free pure enzyme wells; activation, % at 5.96 µM; 340,000 compounds, 0.073% hits;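 active = activation above the mean of all tested compounds plus 3 SD, set per screening campaign, cut at about 17% in these data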
CaV13 ICDI inh: Primary screen for inhibitors of IQ motif and Ca2+-dependent inactivation inhibitor domain binding in CACNA1D, Förster resonance energy transfer in living cells, … | AID 743397 | inhibition, % at 12.3 µM | 340,000 compounds, 0.098% hits | HEK cells, CFP/YFP FRET ICDI-IQ, plate reader, 10 min; percent FRET-ratio fall versus neutral wells;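 active = mean replicate inhibition of at least 30% and at least 1% of replicates passing that level; inconclusive = only one of the two criteria is met; inactive = neither criterion is met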;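 note: 0% = median of the neutral control wells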
PolyA inh: inhibitors of polyadenylation in S. cerevisiae; S. cerevisiae SKY197-pL101 polyadenylation reporter, beta-gal luminescence; efflux-impaired pdr1/pdr3 knockout yeast; score 100 = 6 SD above DMSO; activity score, % at 12 µM; 300,000 compounds, 0.02% hits;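 active = lowest replicate activity score at least 50, where 100 means six control SD above control mean; inconclusive = lowest score under 50 but half or more replicates reach 50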;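 note: yeast exposed to compound for 9 h at 30 °C; higher score means more reporter readthrough which indicates perturbed polyadenylation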
M18AAP inhibitor: blocks P. falciparum M18 aspartyl aminopeptidase | recombinant PfM18AAP, H-Glu-NHMec fluorogenic cleavage | inhibition, % at 7.35 µM | 290,000 compounds, 1.2% hits | AID 1822;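 active = inhibition above the campaign mean inhibition over all tested compounds plus 3 SD, cut at about 28% in these data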;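 note: 0% = plate median of test compound wells and 100% = 2 mM ZnCl2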
ALR H2O2 inh: inhibitors of human sulfhydryl oxidase ALR | P55789 | inhibition, % (no concentration beside the values) | purified ALR, DTT oxidation, H2O2 HRP-luminol luminescence | AID 485317 | 290,000 compounds, 3.8% hits;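 active = mean replicate inhibition above about 79%, with every replicate also reaching it, limit read from the data; inconclusive = only one of the two criteria met; inactive = mean below limit and not every replicate reaching it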
Target sequence (P55789 whole entry, looked up): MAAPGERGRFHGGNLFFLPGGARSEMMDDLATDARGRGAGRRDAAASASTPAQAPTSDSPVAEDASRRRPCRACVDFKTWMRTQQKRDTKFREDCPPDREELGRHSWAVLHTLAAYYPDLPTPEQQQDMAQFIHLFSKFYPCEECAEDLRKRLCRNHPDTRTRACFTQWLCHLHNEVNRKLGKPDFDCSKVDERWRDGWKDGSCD
IDE cell inh: inhibitors of human insulin-degrading enzyme in cells. inhibition, % at 5.59 µM. HEK cells, FAbetaB cleavage, fluorescence polarization. 320,000 compounds, 0.41% hits. P14735;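 active = percent inhibition above the average of all tested compounds plus 3 SD, set per screening campaign, cut at about 16% in these data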;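 note: IDE supplied by intact live HEK cells; FP after avidin binding of uncleaved biotin substrate so inhibition keeps polarization high; 0% = DMSO wells and 100% = 60 µM reference IDE inhibitor Ii1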
An asterisk follows results filed as active; ? = inconclusive; . = no result given.

SMILES	IDE act	CaV13 ICDI inh	PolyA inh	M18AAP inhibitor	ALR H2O2 inh	IDE cell inh
CCOC(=O)c1c(NC(=O)/C=C/C(=O)O)sc(C)c1-c1ccc(C)c(C)c1	1	2	-21	9	98*	4
O=C(Nc1nnc(-c2ccncc2)o1)c1ccccc1	6	-6	2	4	87*	1
O=c1c2cc(Br)ccc2[nH]c(=S)n1Cc1ccccn1	6	-4	-9	-9	93*	1
CN(C)CCN(C)Cc1c2ccccc2c(CN(C)CCN(C)C)c2ccccc12	4	-5	9	29*	-9	3
Cc1ccc(C)c(C(=O)C(C)Sc2nc3nn(-c4ccccc4)c(=O)c-3c3n2CCCCC3)c1 (centres undefined)	-2	-10	-4	1	1	-3
CCC(=O)NCc1csc(-c2cccs2)n1	7	-4	3	-10	94*	4
CC[n+]1ccccc1/C=C/c1ccc(N(C)C)cc1	-2	-5	-13	0	.	.
Cn1nc([N+](=O)[O-])c(C(C#N)c2nc3ccccc3n2C)c(Cl)c1=O (centres undefined)	2	-8	-15	1	100*	-4
CN(C(=O)CSc1nnc(-c2ccccc2)o1)c1c(N)n(Cc2ccccc2)c(=O)[nH]c1=O	-1	-5	1	-2	-4	11
CCCn1c(NCc2cc(C)ccc2O)nc2ccccc21	1	-5	4	30*	.	-5
O=c1c2cc(O)c(O)cc2oc2cc(O)c(C3OC(CO)C(O)C(O)C3O)c(O)c12 (centres undefined)	6	.	5	.	99*	-2
Cc1noc(NS(=O)(=O)c2ccc(NC(=O)CSc3nnc(-c4ccccc4)n3C3CCCCC3)cc2)c1C	-1	-7	13	6	98*	4
CCc1nnc(NS(=O)(=O)c2ccc(NC(=O)c3cccc([N+](=O)[O-])c3)cc2)s1	-5	-2	-5	-4	3	5
CSc1ccccc1NC(=O)CSCc1nc2sc(C)c(C)c2c(=O)[nH]1	1	-5	28	.	57	-9
CCOC(=O)c1sc(-c2ccccc2)cc1NC(=O)Nc1ccc([N+](=O)[O-])cc1	4	-3	6	-1	99*	6
CCCCCCCCNCCS(=O)(=O)NC1CCCCC1	1	-3	.	.	.	.
O=C(COc1ccc(Cl)cc1Cl)NC(=S)N1CCCc2ccccc21	-1	-8	-1	19	98*	1
Cn1ccnc1SCc1ccc([N+](=O)[O-])cc1	2	-8	-6	1	99*	-4
Cc1csc(NC(=O)CSc2ncnc3c2cnn3-c2ccccc2Cl)n1	3	.	7	-5	99*	3
Fc1cccc(F)c1CSc1nc2ccccc2[nH]1	-1	-4	-2	4	66	-3
C/C(=N\Nc1c(Cl)c(Cl)nc(C(=O)O)c1Cl)c1ccc(O)cc1	3	-5	-1	31*	.	2
O=C(Cc1c(C(=O)O)[nH]c2ccccc12)NCCN1CCN(c2cccc(Cl)c2)CC1	1	-5	-5	-2	88*	0
CS(=O)(=O)N(CC(=O)NCc1ccccn1)Cc1ccc(Cl)cc1	3	0	-25	-4	99*	1
O=C(CSc1ncnc2nc[nH]c12)c1ccc(Cl)cc1	-4	-3	10	11	87*	3
CC(=O)N/C(=N/c1nc(C)cc(C)n1)Nc1cccc(C)c1C	-2	-2	2	-3	-31	5
SMILES	IDE act	CaV13 ICDI inh	PolyA inh	M18AAP inhibitor	ALR H2O2 inh	IDE cell inh
CC(C)CN(C(=O)CN(C)CC(=O)Nc1ccccc1C#N)c1c(N)n(CC(C)C)c(=O)[nH]c1=O	3	-6	.	.	-7	4
O=C(CSc1nc2ccccc2[nH]1)Nc1ccc2c(c1)CCC2	-2	-16	29	3	52	0
COc1cccc(CNC(=O)C2CCN(S(=O)(=O)c3ccc4c(c3)CC(C)N4C(C)=O)CC2)c1 (centres undefined)	3	-2	13	-1	-6	4
CCc1ccc(NC(=O)CSc2nnc(-c3ccccn3)n2C)cc1	-9	-7	-11	0	-11	15
CCOC(=O)c1nnn(CC(=O)Nc2ccccc2OC)c1C(=O)OCC	2	-5	-2	0	1	6
C/C(=N\Nc1ccc(Cl)c(C(=O)O)c1)c1ccccn1	2	-4	-1	19	17	-5
O=C(COC(=O)C1(c2ccccc2)CC1)N1CCN(c2ccc(F)cc2)CC1	-3	-5	0	-14	8	7
CCN(CC)C(=O)C1CCCN(C(=O)Nc2ccccc2)C1 (centres undefined)	5	-3	7	0	-5	-1
COCCN(CCOC)C(=O)c1ccc(CSc2nc3ccccc3s2)cc1	-5	-4	2	-15	92*	8
O=C(NCCCn1cccn1)c1cc(COc2ccc(F)cc2Cl)on1	1	7	-3	30*	-2	3
CC(=O)N1CCc2cc(S(=O)(=O)NCCC(=O)N3CCN(Cc4ccccc4)CC3)ccc21	19*	-5	.	-6	2	0
COc1ccc(-c2oc3cc(OC)c(O)c(OC)c3c(=O)c2OC)cc1O	4	.	-13	12	100*	7
CC(NC(=O)c1cn(C(C)c2ccccc2F)nn1)c1ccncc1 (centres undefined)	7	3	-12	4	-6	1
Cn1cc(-c2csc(C(O)(c3ccccc3)C(F)(F)F)n2)cn1 (centres undefined)	.	-5	.	.	.	.
COC1=C(Br)C(=O)c2ncccc2C1=O	0	-7	.	.	.	.
Cn1cc(Cl)c(/C=C(\C#N)S(=O)(=O)c2ccccc2)n1	2	-18	-3	0	6	6
C/C(CCC1CC(C)(C)OC1=O)=N\NC(N)=S (centres undefined)	4	-5	30	14	6	7
C#CCOCCOCCOCCNc1nc(N2CCN(C(=O)CCCCCCCCCCNC(=O)Cn3cc(CCCCCN)nn3)CC2)nc(N2CCN(C(=O)CCCCCCCCCCNC(=O)[C@H]([C@@H](C)CC)n3cc(CCCCN=C(N)N)nn3)CC2)n1	42*	.	.	.	-12	4
Cc1ccc(COc2ccccc2C(=S)N2CCCC2)cc1	-2	-6	-22	28*	-5	2
O=c1oc2ccccc2cc1-c1ccc(O)cc1	-3	-3	-13	3	95*	4
CCc1c(C(=O)NC(C)C2CCCO2)csc1C (centres undefined)	7	.	21	-14	-2	-2
